Experimental data from ChEMBL document CHEMBL2218924, “A broad activity screen in support of a chemogenomic map for kinase signalling research and drug discovery” (Biochem J, 2013).

Experiments:
[1] = target: T1, Serine/threonine-protein kinase TBK1 (Homo sapiens) (UniProt Q9UHD2); conditions: at 10 µM
T1 sequence (whole entry): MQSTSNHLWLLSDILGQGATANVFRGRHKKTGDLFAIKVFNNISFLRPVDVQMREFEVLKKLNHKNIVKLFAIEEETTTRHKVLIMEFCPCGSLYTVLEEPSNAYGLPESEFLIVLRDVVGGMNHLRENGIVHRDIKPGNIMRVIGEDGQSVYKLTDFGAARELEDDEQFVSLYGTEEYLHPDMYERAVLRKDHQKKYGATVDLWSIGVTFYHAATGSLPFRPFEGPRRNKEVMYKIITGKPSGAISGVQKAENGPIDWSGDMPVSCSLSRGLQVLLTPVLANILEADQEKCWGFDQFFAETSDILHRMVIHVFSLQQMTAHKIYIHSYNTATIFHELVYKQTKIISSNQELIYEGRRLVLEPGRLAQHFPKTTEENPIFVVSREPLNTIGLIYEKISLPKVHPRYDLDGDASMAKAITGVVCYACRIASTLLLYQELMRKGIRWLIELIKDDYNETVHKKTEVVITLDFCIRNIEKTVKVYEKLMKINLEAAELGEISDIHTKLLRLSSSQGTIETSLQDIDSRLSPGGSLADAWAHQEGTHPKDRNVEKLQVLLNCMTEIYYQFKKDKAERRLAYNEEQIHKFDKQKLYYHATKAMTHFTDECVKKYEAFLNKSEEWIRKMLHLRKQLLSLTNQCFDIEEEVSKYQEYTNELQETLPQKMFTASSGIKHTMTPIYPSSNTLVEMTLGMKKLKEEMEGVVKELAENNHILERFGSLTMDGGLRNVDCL

[2] = target: T2, TGF-beta receptor type-1 (Homo sapiens) (UniProt P36897); conditions: at 1 µM
T2 sequence (whole entry): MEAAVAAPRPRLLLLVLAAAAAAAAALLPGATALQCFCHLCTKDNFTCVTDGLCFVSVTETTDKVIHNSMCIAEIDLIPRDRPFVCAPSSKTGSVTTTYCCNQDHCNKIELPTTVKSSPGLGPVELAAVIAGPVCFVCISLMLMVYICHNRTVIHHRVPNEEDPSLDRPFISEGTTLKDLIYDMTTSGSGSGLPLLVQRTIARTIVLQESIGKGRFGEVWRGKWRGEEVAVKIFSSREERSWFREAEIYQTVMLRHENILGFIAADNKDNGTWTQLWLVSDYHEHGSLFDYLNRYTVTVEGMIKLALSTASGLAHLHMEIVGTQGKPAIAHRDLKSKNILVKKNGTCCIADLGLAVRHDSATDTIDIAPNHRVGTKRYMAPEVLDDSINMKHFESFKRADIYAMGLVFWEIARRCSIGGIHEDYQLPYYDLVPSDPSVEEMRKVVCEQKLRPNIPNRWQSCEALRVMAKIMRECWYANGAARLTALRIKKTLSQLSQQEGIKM

[3] = target: T2, TGF-beta receptor type-1 (Homo sapiens); conditions: at 10 µM
[4] = target: Insulin-like growth factor 1 receptor (Homo sapiens) (UniProt P08069); conditions: at 1 µM
[5] = target: Insulin-like growth factor 1 receptor (Homo sapiens) (UniProt P08069); conditions: at 10 µM
[6] = target: T3, Inhibitor of nuclear factor kappa-B kinase subunit alpha (Homo sapiens) (UniProt O15111); conditions: at 1 µM
T3 sequence (whole entry): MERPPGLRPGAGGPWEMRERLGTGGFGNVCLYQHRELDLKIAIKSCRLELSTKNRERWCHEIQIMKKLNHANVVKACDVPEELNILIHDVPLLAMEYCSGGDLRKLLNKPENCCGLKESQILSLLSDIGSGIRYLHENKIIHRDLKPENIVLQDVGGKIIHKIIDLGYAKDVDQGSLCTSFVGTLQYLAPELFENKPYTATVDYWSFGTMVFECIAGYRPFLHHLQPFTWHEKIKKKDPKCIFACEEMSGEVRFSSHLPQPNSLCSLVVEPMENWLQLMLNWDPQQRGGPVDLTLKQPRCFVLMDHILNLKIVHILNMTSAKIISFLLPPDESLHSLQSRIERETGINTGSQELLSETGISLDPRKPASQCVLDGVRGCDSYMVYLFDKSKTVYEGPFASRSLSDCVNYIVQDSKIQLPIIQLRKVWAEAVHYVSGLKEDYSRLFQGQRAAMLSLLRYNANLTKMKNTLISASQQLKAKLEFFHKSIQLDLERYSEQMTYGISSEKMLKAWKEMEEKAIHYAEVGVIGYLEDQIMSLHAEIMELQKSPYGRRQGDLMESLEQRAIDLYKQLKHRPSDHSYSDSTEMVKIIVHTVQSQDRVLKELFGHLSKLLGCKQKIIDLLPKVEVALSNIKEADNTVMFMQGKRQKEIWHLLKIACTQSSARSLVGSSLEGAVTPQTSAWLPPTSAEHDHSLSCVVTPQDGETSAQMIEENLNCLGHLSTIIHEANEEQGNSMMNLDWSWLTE

[7] = target: T3, Inhibitor of nuclear factor kappa-B kinase subunit alpha (Homo sapiens); conditions: at 10 µM
[8] = target: T4, Inhibitor of nuclear factor kappa-B kinase subunit beta (Homo sapiens) (UniProt O14920); conditions: at 1 µM
T4 sequence (whole entry): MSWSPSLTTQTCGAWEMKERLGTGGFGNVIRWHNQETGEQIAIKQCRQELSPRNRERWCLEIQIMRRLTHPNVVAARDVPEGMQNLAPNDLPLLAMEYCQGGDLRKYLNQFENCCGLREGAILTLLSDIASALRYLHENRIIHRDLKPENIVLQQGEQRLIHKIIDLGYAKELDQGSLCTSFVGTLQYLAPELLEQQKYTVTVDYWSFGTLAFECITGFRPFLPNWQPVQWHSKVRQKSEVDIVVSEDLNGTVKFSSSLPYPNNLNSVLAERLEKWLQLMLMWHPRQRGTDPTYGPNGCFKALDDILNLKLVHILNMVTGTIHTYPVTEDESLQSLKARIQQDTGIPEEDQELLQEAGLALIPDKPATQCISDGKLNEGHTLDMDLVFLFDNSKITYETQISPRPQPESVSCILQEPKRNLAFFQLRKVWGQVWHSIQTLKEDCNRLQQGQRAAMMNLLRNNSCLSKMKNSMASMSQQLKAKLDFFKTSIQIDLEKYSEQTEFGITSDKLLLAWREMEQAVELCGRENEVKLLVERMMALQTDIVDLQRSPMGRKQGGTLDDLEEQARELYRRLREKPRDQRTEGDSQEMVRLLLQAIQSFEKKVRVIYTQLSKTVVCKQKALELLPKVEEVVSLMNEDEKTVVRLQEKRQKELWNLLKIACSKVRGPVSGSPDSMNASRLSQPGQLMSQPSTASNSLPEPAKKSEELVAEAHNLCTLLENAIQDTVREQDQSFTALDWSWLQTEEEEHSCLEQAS

[9] = target: T4, Inhibitor of nuclear factor kappa-B kinase subunit beta (Homo sapiens); conditions: at 10 µM
[10] = target: Insulin receptor (Homo sapiens) (UniProt P06213); conditions: at 1 µM
Insulin receptor (Homo sapiens), sequence (P06213 28-758 limits assumed): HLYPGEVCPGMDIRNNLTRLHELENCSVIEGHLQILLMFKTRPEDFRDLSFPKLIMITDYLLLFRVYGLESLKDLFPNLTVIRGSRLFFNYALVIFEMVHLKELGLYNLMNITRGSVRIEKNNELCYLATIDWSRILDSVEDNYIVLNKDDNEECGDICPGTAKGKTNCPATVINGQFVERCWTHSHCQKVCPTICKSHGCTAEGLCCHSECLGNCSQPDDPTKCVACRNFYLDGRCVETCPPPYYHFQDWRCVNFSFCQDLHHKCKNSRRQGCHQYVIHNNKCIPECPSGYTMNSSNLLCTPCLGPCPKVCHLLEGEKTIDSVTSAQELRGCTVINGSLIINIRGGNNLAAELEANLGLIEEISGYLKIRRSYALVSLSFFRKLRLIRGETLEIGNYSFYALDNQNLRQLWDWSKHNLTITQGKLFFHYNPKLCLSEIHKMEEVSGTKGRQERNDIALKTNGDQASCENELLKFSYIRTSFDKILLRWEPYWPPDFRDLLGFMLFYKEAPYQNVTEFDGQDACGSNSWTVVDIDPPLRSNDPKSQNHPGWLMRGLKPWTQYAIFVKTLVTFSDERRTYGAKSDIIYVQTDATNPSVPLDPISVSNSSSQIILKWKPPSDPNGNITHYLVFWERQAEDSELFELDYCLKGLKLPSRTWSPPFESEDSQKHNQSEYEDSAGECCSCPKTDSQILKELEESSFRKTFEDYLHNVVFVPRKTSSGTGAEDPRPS
Insulin receptor (Homo sapiens), sequence (P06213 763-1382 limits assumed): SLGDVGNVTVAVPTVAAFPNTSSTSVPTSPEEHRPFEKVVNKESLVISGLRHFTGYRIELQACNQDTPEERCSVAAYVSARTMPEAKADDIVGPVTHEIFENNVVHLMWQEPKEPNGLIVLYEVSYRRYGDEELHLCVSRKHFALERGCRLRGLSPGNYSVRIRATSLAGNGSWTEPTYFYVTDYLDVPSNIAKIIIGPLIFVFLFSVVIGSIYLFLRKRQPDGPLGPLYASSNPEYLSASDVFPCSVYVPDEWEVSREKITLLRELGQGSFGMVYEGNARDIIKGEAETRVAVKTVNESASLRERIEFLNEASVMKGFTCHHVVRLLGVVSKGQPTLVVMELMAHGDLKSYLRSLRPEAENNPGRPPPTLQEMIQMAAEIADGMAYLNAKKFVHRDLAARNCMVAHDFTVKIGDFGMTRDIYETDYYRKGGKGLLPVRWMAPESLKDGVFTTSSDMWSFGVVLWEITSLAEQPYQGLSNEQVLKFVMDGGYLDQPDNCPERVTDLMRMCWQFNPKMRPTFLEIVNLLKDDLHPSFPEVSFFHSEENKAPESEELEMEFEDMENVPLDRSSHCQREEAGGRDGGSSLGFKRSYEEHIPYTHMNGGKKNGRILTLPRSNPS

Insulin-like growth factor 1 receptor (Homo sapiens), sequence (P08069 31-736 limits assumed): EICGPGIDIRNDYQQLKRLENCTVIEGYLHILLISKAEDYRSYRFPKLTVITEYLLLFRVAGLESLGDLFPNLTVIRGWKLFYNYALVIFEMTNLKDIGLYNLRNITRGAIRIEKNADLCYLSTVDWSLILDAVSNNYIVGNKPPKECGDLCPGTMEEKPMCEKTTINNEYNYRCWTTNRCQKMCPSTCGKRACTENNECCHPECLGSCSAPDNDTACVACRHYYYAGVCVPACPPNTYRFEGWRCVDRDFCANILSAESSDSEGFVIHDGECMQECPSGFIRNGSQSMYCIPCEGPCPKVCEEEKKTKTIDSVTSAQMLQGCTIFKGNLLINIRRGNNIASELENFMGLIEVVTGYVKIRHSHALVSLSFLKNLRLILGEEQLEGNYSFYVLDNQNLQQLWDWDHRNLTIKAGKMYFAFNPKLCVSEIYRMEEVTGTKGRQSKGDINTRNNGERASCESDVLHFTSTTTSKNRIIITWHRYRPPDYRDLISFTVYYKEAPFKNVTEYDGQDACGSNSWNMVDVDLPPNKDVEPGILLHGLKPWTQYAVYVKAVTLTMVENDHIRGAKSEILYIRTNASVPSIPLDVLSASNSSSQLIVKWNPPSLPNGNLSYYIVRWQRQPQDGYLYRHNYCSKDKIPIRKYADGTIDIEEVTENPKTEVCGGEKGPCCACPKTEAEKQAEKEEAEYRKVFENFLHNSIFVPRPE
Insulin-like growth factor 1 receptor (Homo sapiens), sequence (P08069 741-1367 limits assumed): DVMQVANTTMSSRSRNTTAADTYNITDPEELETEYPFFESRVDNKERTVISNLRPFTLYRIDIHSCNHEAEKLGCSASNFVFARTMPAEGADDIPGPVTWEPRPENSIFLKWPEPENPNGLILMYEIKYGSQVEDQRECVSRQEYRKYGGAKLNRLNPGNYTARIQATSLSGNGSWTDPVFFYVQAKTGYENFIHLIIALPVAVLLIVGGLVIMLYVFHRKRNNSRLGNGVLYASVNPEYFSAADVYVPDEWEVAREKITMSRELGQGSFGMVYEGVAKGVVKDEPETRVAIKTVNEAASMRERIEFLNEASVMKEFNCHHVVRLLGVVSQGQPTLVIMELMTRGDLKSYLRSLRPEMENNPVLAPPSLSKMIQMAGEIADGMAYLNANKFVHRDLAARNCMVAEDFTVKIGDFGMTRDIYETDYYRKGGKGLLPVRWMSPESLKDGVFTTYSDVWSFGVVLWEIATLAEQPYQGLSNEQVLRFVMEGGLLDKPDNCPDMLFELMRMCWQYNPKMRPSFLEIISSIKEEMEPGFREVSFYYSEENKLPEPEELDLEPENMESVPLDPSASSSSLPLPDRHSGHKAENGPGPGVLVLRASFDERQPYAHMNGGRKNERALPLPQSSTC

SMILES | residual activity [1] | residual activity [2] | residual activity [3] | residual activity [4] | residual activity [5] | residual activity [6] | residual activity [7] | residual activity [8] | residual activity [9] | residual activity [10]
CCC(=O)Nc1ccc2ncnc(Nc3cccc(Br)c3)c2c1 | 68% | 75% | 94% | 97% | 102% | 121% | 125% | 112% | 97% | 110%
CC(C)n1cnc2c(NCc3ccccc3)nc(NCCCO)nc21 | 66% | 93% | 81% | 90% | 87% | 116% | 104% | 110% | 94% | 91%
O=[N+]([O-])c1ccc(-c2nc(-c3ccc(F)cc3)c(-c3ccncc3)[nH]2)cc1 | 76% | 61% | 59% | 97% | 105% | 119% | 99% | 129% | 111% | 107%
O=C1Nc2ccccc2/C1=C1/Nc2ccccc2/C1=N\OCCC(O)CO (stereo not drawn) | 1% | 77% | 64% | 10% | 10% | 82% | 46% | 104% | 66% | 17%
Cn1cc(/C=C2\C(=O)Nc3ccc(S(N)(=O)=O)cc32)c2ccccc21 | 10% | 100% | 96% | 81% | 86% | 100% | 92% | 87% | 78% | 91%
Cc1nc(-c2ccccc2)c(-c2ccncc2)o1 | 88% | 116% | 100% | 107% | 116% | 109% | 101% | 109% | 82% | 117%
C[C@@H](N)[C@H]1CC[C@H](C(=O)Nc2ccncc2)CC1 | 99% | 113% | 105% | 115% | 105% | 136% | 64% | 87% | 77% | 100%
COc1ccc(S(=O)(=O)N(CCO)c2ccccc2CN(C)C/C=C/c2ccc(Cl)cc2)cc1 | 56% | 97% | 92% | 94% | 93% | 117% | 108% | 115% | 110% | 91%
Cc1cc(Nc2nc(-c3ccccc3)nc3ccccc23)n[nH]1 | 0% | 96% | 78% | 20% | 1% | 102% | 72% | 78% | 51% | 16%
COc1cccc(-c2cc(=O)c3ccccc3o2)c1N | 95% | 104% | 93% | 93% | 97% | 105% | 97% | 125% | 109% | 109%
O=C1NC(=O)c2c1c1c3ccccc3[nH]c1c1[nH]c3cc(Br)ccc3c21 | 54% | 100% | 98% | 96% | 99% | 89% | 71% | 77% | 100% | 99%
CC[n+]1c(/C=C/N(C)c2ccccc2)n(-c2ccccc2)c2ccc(-c3nc4ccccc4s3)cc21 | 68% | 80% | 102% | 97% | 86% | 92% | 93% | 105% | 102% | 107%
O=c1cc(-c2cccc3c2Sc2ccccc2S3)oc(N2CCOCC2)c1 | 80% | 114% | 88% | 105% | 101% | 98% | 93% | 106% | 103% | 105%
CC(C)n1cnc2/c(=N/c3cccc(Cl)c3)nc(NCCO)[nH]c21 | 33% | 79% | 85% | 72% | 31% | 114% | 98% | 102% | 85% | 83%
CO[C@H]1[C@@H](OC)C[C@H](C)[C@@H](OC)C2=CC(=O)C=C(NC(=O)/C(C)=C/C=C/[C@H](OC)[C@@H](OC(N)=O)/C(C)=C/[C@@H]1C)C2=O | 69% | 99% | 89% | 106% | 96% | 85% | 113% | 111% | 107% | 109%
O=C(Nc1cccc(Nc2cc(Nc3cccc(C(F)(F)F)c3)ncn2)c1)C1CC1 | 61% | 89% | 77% | 98% | 89% | 108% | 125% | 99% | 96% | 105%

SMILES | residual activity [1] | residual activity [2] | residual activity [3] | residual activity [4] | residual activity [5] | residual activity [6] | residual activity [7] | residual activity [8] | residual activity [9] | residual activity [10]
O=C1NC(=O)c2cc(Nc3ccc(F)cc3)c(Nc3ccc(F)cc3)cc21 | 54% | 78% | 76% | 90% | 77% | 111% | 113% | 108% | 95% | 115%
N#C/C(=C(\N)Sc1ccc(N)cc1)c1ccccc1C(F)(F)F | 16% | 101% | 95% | 103% | 102% | 101% | 121% | 106% | 109% | 113%
Oc1ccc(Nc2nc(-c3ccc(Cl)cc3)cs2)cc1 | 80% | 123% | 100% | 103% | 108% | 102% | 134% | 115% | 110% | 112%
NC(=O)c1ccc2[nH]c(-c3ccc(Oc4ccc(Cl)cc4)cc3)nc2c1 | 60% | 84% | 85% | 89% | 85% | 123% | 137% | 108% | 106% | 102%
Oc1ccc(-c2nc(-c3ccc(F)cc3)c(-c3ccncc3)[nH]2)cc1 | 85% | 100% | 40% | 122% | 123% | 90% | 59% | 120% | 91% | 136%
Cn1nc2c3c(cccc31)C(=O)c1ccccc1-2 | 55% | 85% | 76% | 89% | 99% | 110% | 82% | 100% | 87% | 94%
O=C1NC(=O)/C(=C/c2ccc3c(c2)OC(F)(F)O3)S1 | 67% | 95% | 89% | 113% | 102% | 112% | 107% | 111% | 92% | 111%
COc1cc2ncnc(Nc3ccc(O)c(Br)c3)c2cc1OC | 15% | 79% | 71% | 87% | 81% | 97% | 72% | 97% | 82% | 114%
COc1ccc(OC)c2c(=S)c3ccccc3[nH]c12 | 67% | 101% | 81% | 98% | 101% | 99% | 102% | 95% | 95% | 99%
O=c1c2ccccc2[nH]c(=S)n1CCN1CCC(=C(c2ccc(F)cc2)c2ccc(F)cc2)CC1 | 68% | 95% | 80% | 112% | 93% | 87% | 128% | 114% | 105% | 109%
COc1cc2ncnc(Nc3ccc(Oc4ccccc4)cc3)c2cc1OC | 57% | 99% | 98% | 110% | 89% | 117% | 101% | 103% | 122% | 110%
Oc1n[nH]c2nnc(-c3c(-c4ccccc4)nn4ccccc34)cc12 | 60% | 84% | 74% | 84% | 91% | 102% | 92% | 97% | 93% | 47%
O=Nc1c(-c2c(O)[nH]c3ccccc23)[nH]c2ccccc12 | 1% | 104% | 73% | 40% | 20% | 76% | 57% | 87% | 67% | 17%
Cc1cc2ncc(-c3ccccc3)nc2cc1C | 73% | 100% | 91% | 99% | 101% | 105% | 109% | 101% | 99% | –
CCN(CC)CCCCN1c2ccccc2Oc2ccc(Cl)cc21 | 82% | 84% | 105% | 107% | 104% | 97% | 102% | 112% | 105% | 114%
Nc1nc(Nc2ccc(S(N)(=O)=O)cc2)nn1C(=S)Nc1c(F)cccc1F | -2% | 13% | 2% | 74% | 83% | 10% | 1% | 33% | 6% | –
